Experimental data: the antibiotic and cytotoxicity screens of Wong et al. (2023)
The campaign covered roughly 39,000 compounds. About 3,300 (8.5%) were called active. Only a selection was taken, and actives are over-represented in it overall.

System: HepG2
Assay: cytotoxicity call (relative viability < 0.9)
Conditions: 10 µM

Row | Structure (SMILES) | cytotoxicity call
1 | C[C@H]1CN([C@@H](C)CO)C(=O)CCCn2cc(nn2)CO[C@@H]1CN(C)C(=O)Nc1cccc(Oc2ccccn2)c1 | inactive
2 | C[C@H]1CN([C@@H](C)CO)C(=O)c2cccc(NC(=O)c3ccc(-c4nccs4)cc3)c2O[C@H]1CN(C)C(=O)Nc1ccc(F)cc1 | inactive
3 | C[C@H]1CN([C@@H](C)CO)C(=O)Cc2cc(NC(=O)Cn3cnnn3)ccc2O[C@H]1CN(C)CC1CC1 | inactive
4 | CC(=O)N(C)C[C@@H]1Oc2cc(C#CCN(C)C)ccc2S(=O)(=O)N([C@@H](C)CO)C[C@@H]1C | inactive
5 | OC[C@@H]1CC[C@@H]2O[C@H](CCc3ccc(C#CCc4ccccc4)cc3)[C@@H](n3cc(-c4ccccc4)nn3)C[C@@H]2O1 | inactive
6 | Cc1noc(C)c1S(=O)(=O)Nc1ccc2c(c1)C(=O)N([C@@H](C)CO)C[C@@H](C)[C@@H](CN(C)Cc1ccc(Oc3ccccc3)cc1)O2 | inactive
7 | C[C@@H]1CCCCO[C@@H](CN(C)C(=O)CCC(F)(F)F)[C@H](C)CN([C@@H](C)CO)C(=O)c2cc(NC(=O)Cc3ccccc3)ccc2O1 | inactive
8 | COCC#Cc1ccc2c(c1)O[C@@H](CN(C)C(=O)Nc1ccc(OC)cc1)[C@H](C)CN([C@@H](C)CO)S2(=O)=O | inactive
9 | Cc1noc(C)c1NC(=O)N(C)C[C@H]1Oc2c(NS(=O)(=O)c3cn(C)cn3)cccc2C(=O)N([C@H](C)CO)C[C@@H]1C | inactive
10 | C[C@H]1CN([C@@H](C)CO)C(=O)c2cccc(NC(=O)c3ccncc3)c2O[C@H]1CN(C)S(=O)(=O)c1cn(C)cn1 | inactive
11 | O=C(Cn1cc(CN2C(=O)COC[C@H]2c2ccccc2)nn1)N1CCC2(CC1)C(=O)NCN2c1ccccc1 | inactive
12 | C[C@H](CO)N1C[C@H](C)[C@H](CN(C)Cc2ccc(Cl)c(Cl)c2)OCCCC[C@H](C)Oc2ccc(NC(=O)NC3CCCCC3)cc2C1=O | active
13 | COc1ccc2c3c([nH]c2c1)[C@@H](CO)N(CC1CCCC1)C[C@]13CCN(CC1)C(=O)c1ccc(cc1)F | inactive
14 | C[C@@H]1CCCCO[C@@H](CN(C)S(C)(=O)=O)[C@H](C)CN([C@@H](C)CO)C(=O)c2cc(NS(C)(=O)=O)ccc2O1 | inactive
15 | COc1ccc(CN(C)C[C@@H]2Oc3ccc(NS(=O)(=O)c4cn(C)cn4)cc3C(=O)N([C@@H](C)CO)C[C@@H]2C)cc1 | inactive
16 | COc1ccc(NC(=O)N(C)C[C@H]2OCCCC[C@@H](C)Oc3ccc(NC(=O)c4ccncc4)cc3C(=O)N([C@@H](C)CO)C[C@H]2C)cc1 | inactive
17 | C[C@H]1CN([C@@H](C)CO)C(=O)c2cc(NC(=O)NC3CCCCC3)ccc2O[C@@H]1CN(C)Cc1ccc(C(F)(F)F)cc1 | inactive
18 | C[C@@H]1[C@@H]([Si](C)(C)F)[C@H](CC(=O)N(CCO)Cc2ccccc2)O[C@@]12C(=O)N(c1ccccc1)c1ccccc12 | active
19 | C[C@H]1CCCCO[C@H](CN(C)C(=O)Nc2ccc(F)cc2)[C@@H](C)CN([C@@H](C)CO)C(=O)c2cc(NS(=O)(=O)c3ccc(F)cc3)ccc2O1 | active
20 | C[C@@H]1CN([C@H](C)CO)S(=O)(=O)c2ccc(-c3cncnc3)cc2O[C@@H]1CN(C)C(=O)c1cccc(F)c1 | inactive
21 | C[C@@H]1CCCCO[C@H](CN(C)Cc2ccccc2)[C@H](C)CN([C@@H](C)CO)C(=O)c2cc(NC(=O)C3CCCCC3)ccc2O1 | inactive

Row | Structure (SMILES) | cytotoxicity call
22 | C[C@@H]1CCCCO[C@@H](CN(C)C(=O)Nc2cccc3ccccc23)[C@@H](C)CN([C@@H](C)CO)C(=O)c2cc(N(C)C)ccc2O1 | inactive
23 | C[C@@H]1CN([C@H](C)CO)C(=O)Cc2cc(NC(=O)Nc3cccc4ccccc34)ccc2O[C@@H]1CN(C)Cc1ccc(-c2ccccc2)cc1 | inactive
24 | C[C@@H]1CN([C@@H](C)CO)C(=O)c2cc(NS(=O)(=O)c3ccc(Cl)cc3)ccc2O[C@@H](C)CCCCO[C@@H]1CN(C)Cc1ccc2c(c1)OCO2 | inactive
25 | CO[C@H]1O[C@H](CO)[C@@H](OC(=O)Nc2ccccc2-c2ccccc2)[C@H](OC(=O)Nc2ccc3c(c2)OCO3)[C@@H]1OC(=O)Nc1ccc2c(c1)OCO2 | inactive
26 | C[C@@H]1CN([C@@H](C)CO)C(=O)c2cccc(NS(=O)(=O)c3ccc(F)cc3)c2O[C@@H]1CN(C)CC1CC1 | inactive
27 | C[C@@H]1CN([C@@H](C)CO)C(=O)Cc2cc(NC(=O)C3CCCCC3)ccc2O[C@@H]1CN(C)Cc1ccc(C(F)(F)F)cc1 | active
28 | CC1(C)C(=O)C=CC2(C)C1C=CC1(C)C2CCC2(C)C(c3ccoc3)OC(=O)C3OC312 (centres undefined) | active
29 | COc1ccc(S(=O)(=O)Nc2ccc3c(c2)C(=O)N([C@H](C)CO)C[C@H](C)[C@H](CN(C)C(=O)Nc2c(C)noc2C)OCCCC[C@@H](C)O3)cc1 | inactive
30 | Cc1noc(C)c1S(=O)(=O)N(C)C[C@@H]1Oc2ccc(NC(=O)Cc3cn(C)c4ccccc34)cc2CC(=O)N([C@@H](C)CO)C[C@@H]1C | inactive
31 | CC(C)(C)c1cc(NC(=O)Nc2ccc(-c3cn4c(n3)sc3cc(OCCN5CCOCC5)ccc34)cc2)no1 | active
32 | Cl.Cl.O=C1c2c(O)ccc(O)c2C(=O)c2c(NCCNCCO)ccc(NCCNCCO)c21 | active
33 | C[C@@H]1CN([C@H](C)CO)C(=O)c2cccc(NC(=O)c3cnccn3)c2O[C@H]1CN(C)C(=O)Nc1ccc2c(c1)OCO2 | inactive
34 | C[C@@H]1CN([C@@H](C)CO)S(=O)(=O)c2ccc(Br)cc2O[C@H]1CN(C)C(=O)c1ccccc1 | inactive
35 | COc1ccc(NC(=O)Nc2ccc3c(c2)C(=O)N([C@H](C)CO)C[C@@H](C)[C@@H](CN(C)S(=O)(=O)c2cccs2)OCCCC[C@H](C)O3)cc1 | inactive
36 | COc1ccc(S(=O)(=O)Nc2ccc3c(c2)CC(=O)N([C@H](C)CO)C[C@H](C)[C@H](CN(C)S(=O)(=O)c2ccc(OC)cc2)O3)cc1 | inactive
37 | C[C@@H]1CN([C@@H](C)CO)C(=O)Cc2cc(NC(=O)c3ccncc3)ccc2O[C@H]1CN(C)Cc1ccc(-c2ccccc2)cc1 | active
38 | C[C@H]1CN([C@@H](C)CO)C(=O)c2cccc(NC(=O)c3ccncc3)c2O[C@H]1CN(C)S(=O)(=O)c1ccccc1 | inactive
39 | CC(C)NC(=O)N(C)C[C@@H]1Oc2ccc(NC(=O)CCC(F)(F)F)cc2C(=O)N([C@H](C)CO)C[C@@H]1C | inactive
40 | CC(C)NC(=O)N(C)C[C@@H]1Oc2ccc(NS(=O)(=O)c3ccc(F)cc3)cc2C(=O)N([C@H](C)CO)C[C@H]1C | inactive
41 | C[C@H]1CN([C@@H](C)CO)C(=O)Cc2cc(NC(=O)Nc3ccc(C(F)(F)F)cc3)ccc2O[C@H]1CN(C)CC1CCCCC1 | active
42 | Cc1ccc(-c2ccc(OC(=O)c3ccccc3F)cc2)cc1 | inactive
